Results on 26 molecules are retold here after PubChem BioAssay (Tox21).

The nature of experiment [1]: qHTS RealTime-Glo MT Cell Viability Assay in HEK293 cells - 16 hour (AID 1224872). Note: nearly all actives have a fitted effect of over 50% in size. Note: potency is the fitted concentration of half-maximal effect. An outline of the steps: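 Homogeneous bioluminescent viability format in HEK293 cells (600 cells/well). Following 5 h at 37 C/5% CO2, 23 nL compound was pintooled; the signal was measured repeatedly during 40 h incubation.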
The nature of experiment [2]: qHTS RealTime-Glo MT Cell Viability Assay in HEK293 cells - 40 hour (AID 1224874). Note: nearly all actives have a fitted effect of over 50% in size. Note: potency is the fitted concentration of half-maximal effect. As to conditions: RealTime-Glo luminescence; max response: hits give low values. The procedure, abridged:
(§1)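 qHTS format; HEK293 cells with NanoLuc/prosubstrate reagent, 37 C/5% CO2 for 5 h pre-dosing; compounds 23 nL in DMSO; luminescence at each time point reflects viable cells.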
Background: In qHTS, concentration-response curves come from the screen itself.

The nature of experiment [3]: A CellTox Green Cytotoxicity Assay to monitor cytotoxicity in HEK293 cells - 24 hour (AID 1224875). Note: series mostly up to about 77 µM; nearly all actives have a fitted effect of over 45% in size. The procedure, abridged: (§2)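 Each value comes from one timepoint of a single continuous run in which HEK293 cells with CellTox Green were exposed to compound for up to 40 h at 37 C, dye fluorescence rising with cell death.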
Experiment [4] in a line: A CellTox Green Cytotoxicity Assay to monitor cytotoxicity in HepG2 cells - 16 hour (AID 1224876). Note: nearly all actives have a fitted effect of over 45% in size. An outline of the steps:
(§3)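 Continuous culture of HepG2 cells with a membrane-impermeant DNA dye; rising fluorescence marks dead cells. Compound exposure lasted up to 40 h at 37 C, with reads every 8 h from 0 h.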

Experiment [5] in a line: qHTS RealTime-Glo MT Cell Viability Assay in HepG2 cells - 32 hour (AID 1224877). Note: nearly all actives have a fitted effect of over 55% in size. An outline of the steps:
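Cell number in HepG2 cultures estimated from NanoLuc luminescence generated by metabolic reduction of a prosubstrate by living cells. The homogeneous, nonlytic format allowed repeated reads at 0, 8, 16, 24, 32 and 40 h of compound exposure.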

The nature of experiment [6]: A CellTox Green Cytotoxicity Assay to monitor cytotoxicity in HepG2 cells - 24 hour (AID 1224878). Note: nearly all actives have a fitted effect of over 45% in size. Note: potency is the fitted concentration of half-maximal effect. An outline of the steps:
as §3

Experiment [7] can be described thus: A CellTox Green Cytotoxicity Assay to monitor cytotoxicity in HepG2 cells - 40 hour (AID 1224879). Note: nearly all actives have a fitted effect of over 40% in size. Note: potency is the fitted concentration of half-maximal effect. An outline of the steps:
as §3

The nature of experiment [8]: qHTS RealTime-Glo MT Cell Viability Assay in HEK293 cells - 0 hour (AID 1224880). Note: top concentration of the series differs between compounds; nearly all actives have a fitted effect of over 45% in size. The procedure, abridged: as §1
A short description of experiment [9]: A CellTox Green Cytotoxicity Assay to monitor cytotoxicity in HEK293 cells - 32 hour (AID 1224881). Note: nearly all actives have a fitted effect of over 40% in size. An outline of the steps:
as §2

Experiment [10] can be described thus: qHTS RealTime-Glo MT Cell Viability Assay in HepG2 cells - 8 hour (AID 1224873). Note: nearly all actives have a fitted effect of over 55% in size. The procedure, abridged: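 Real-time viability: cells seeded at 600 per well together with NanoLuc and cell-permeant prosubstrate, compounds added after 5 h incubation. Luminescence tracked at 0, 8, 16, 24, 32 and 40 h of exposure.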

Results filed as inconclusive are left out. Unmarked numbers belong to inactive results. Calls of active or inactive are those of the source. Calls come from the whole dose curve; as a rule, active = well fitted curve in the direction sought with a large enough effect in the repeat runs; inconclusive = weak or mixed curves; inactive = no such curve, though single readings can be large; an effect the other way counts as inactive or inconclusive.
% is set by controls: 0 for no effect and ±100 for the full control effect.

Take `Cc1ncsc1CCCl`: the Potency result in [1], in experiment [3], in [4], in experiment [5], in [6] and in [7] was “inactive” throughout. Besides, the Potency result in experiment [9] is “inactive”. Besides, the max response in [2] was 3.38%. Also, the outcome in experiment [8] was inactive.
For `CCCCOC(=O)c1ccccc1N`, the Potency entry in experiment [1], in experiment [10], in [4] and in experiment [5] was “inactive” in each case. Besides, the max response in experiment [2] was 0.429%. The Potency in experiment [6] was 49.3 µM (active); in experiment [7], 55.3 µM (active). Further, in [8], the outcome was inactive.
With `CCN(CC)C(=O)[C@@H]1C=C2c3cccc4[nH]cc(c34)C[C@H]2N(C)C1`, the Potency result in [1], in experiment [10], in [3], in experiment [4], in experiment [5] and in experiment [6] was “inactive” throughout. Besides, the Potency entry in [7] and in [9] was “inactive” each time. In addition, in [8], the call was inactive.
For `Nc1n[nH]c(N)n1`, the Potency entry in experiment [1], in experiment [10], in experiment [3], in experiment [4], in experiment [5] and in experiment [6] was “inactive” each time. Besides, the Potency entry in experiment [7] and in experiment [9] was “inactive” each time. The molecule was called inactive in [8].
For the molecule `CCC1(c2ccccc2)C(=O)N=C(O)NC1=O` (stereo not given), the Potency entry in [1], in experiment [3], in experiment [4], in experiment [5], in [6] and in experiment [7] was “inactive” each time. In addition, the Potency result in [9] is “inactive”. In addition, in experiment [2], the max response is 9.07%. The molecule was classed as inactive in [8].
`CCCCOC(=O)c1ccccc1C(=O)O`: the Potency result in [1], in experiment [3], in experiment [4], in [5], in experiment [6] and in [7] was “inactive” throughout. The Potency result in [9] was “inactive”. Also, the max response in experiment [2] is 1.78%. Besides, the molecule was classed as inactive in experiment [8].
With `COc1cccc(C(=O)NN(C(=O)c2cc(C)cc(C)c2)C(C)(C)C)c1C`, the Potency result in experiment [1], in experiment [10], in experiment [3], in experiment [4], in [7] and in experiment [9] was “inactive” in each case. Besides, the max response in experiment [2] was -10%. In addition, the Potency in experiment [6] is 0.616 µM (active). In addition, the outcome in experiment [8] was inactive.
Take `N#CCNCC#N`: the Potency result in experiment [1], in experiment [3], in [4], in experiment [5], in experiment [6] and in [7] was “inactive” throughout. Also, the Potency result in experiment [9] is “inactive”. Also, in [2], the max response was 3.83%. Also, the outcome in experiment [8] was inactive.
Turning to `CC(=O)C(Cl)Cl`, the Potency result in [1], in experiment [10], in experiment [3], in experiment [4], in [5] and in experiment [9] was “inactive” in each case. In addition, in [2], the max response was 7%. Besides, the result in [8] was inactive.
Regarding `COC(=O)C1=CCCN(C)C1`, the Potency result in experiment [1], in experiment [10], in experiment [3], in [5], in experiment [6] and in experiment [7] was “inactive” each time. In experiment [9], the Potency entry is “inactive”. The max response in experiment [2] was 3.81%. Further, in experiment [8], the call was inactive.
As to `COC(C)(C)C`, the Potency result in experiment [1], in experiment [3], in [4], in [5], in experiment [6] and in experiment [7] was “inactive” throughout. Moreover, the Potency entry in experiment [9] was “inactive”. Further, the max response in experiment [2] is 6.3%. Besides, the outcome in experiment [8] was inactive.
As to `O=C(N[C@H]1CN2CCC1CC2)c1cc2ccoc2cn1`, the Potency entry in experiment [1], in [10], in experiment [3], in experiment [4], in experiment [5] and in experiment [9] was “inactive” each time. Besides, the max response in experiment [2] is 8.57%. In addition, in [8], the call was inactive.
As for `N#CCCC#N`, the Potency result in [1], in [3], in experiment [4], in [5], in [6] and in experiment [7] was “inactive” in each case. Also, in experiment [9], the Potency entry is “inactive”. Further, the max response in experiment [2] is 17.5%. Also, the result in experiment [8] was inactive.
Turning to `CCSC(=O)N(CC)C1CCCCC1`, the Potency result in experiment [1], in [3], in experiment [4], in experiment [5], in [6] and in experiment [7] was “inactive” throughout. Also, the max response in [2] is -0.642%. Further, the result in experiment [8] was inactive.
On to `CCCCOC(=O)[C@@H](C)Oc1ccc(Oc2ccc(C#N)cc2F)cc1`, for which the values for the Potency in experiment [1] and in [2] were 13.7 µM (active) and 38.7 µM (active), respectively. Further, the Potency entry in experiment [3], in experiment [4], in [5], in experiment [6], in [7] and in experiment [9] was “inactive” throughout. Also, in [8], the molecule was called inactive.
In the case of `CN1C(=S)CN=C(c2ccccc2)c2cc(Cl)ccc21`, the Potency entry in experiment [1], in experiment [10], in experiment [3], in [4], in experiment [5] and in experiment [6] was “inactive” each time. Moreover, the Potency result in [7] is “inactive”. In experiment [8], the molecule was called inactive.
Turning to `Cc1ncc(CNC(=O)N(CCCl)N=O)c(N)n1`, the Potency result in experiment [1], in [3], in experiment [4], in experiment [5], in experiment [6] and in experiment [7] was “inactive” in each case. The Potency entry in [9] is “inactive”. In experiment [2], the max response was 2.69%. Also, the call in [8] was inactive.
For the molecule `C=CCC1=C(C)[C@@H](OC(=O)[C@@H]2[C@@H](C=C(C)C)C2(C)C)CC1=O`, the Potency was 11 µM (active) in experiment [1], 21.9 µM (active) in experiment [2] and 49 µM (active) in [7]. Besides, the Potency result in [10], in experiment [4] and in experiment [5] was “inactive” each time. In addition, in [8], the result was inactive.
`CCC(Cl)[N+](=O)[O-]` (stereo not given): the Potency result in experiment [1], in experiment [10], in [3], in experiment [4], in experiment [5] and in experiment [7] was “inactive” throughout. Further, the Potency result in experiment [9] was “inactive”. The max response in experiment [2] was 4.31%. Also, in [8], the result was inactive.
Regarding `CN1CCN(C(=O)O[C@H]2c3nccnc3C(=O)N2c2ccc(Cl)cn2)CC1`, the Potency entry in [10], in experiment [3], in experiment [4], in [5], in experiment [6] and in [7] was “inactive” in each case. Moreover, the Potency result in experiment [9] is “inactive”. Besides, the max response in experiment [2] was 6.06%. Also, the molecule was classed as inactive in [8].
Take `CC(CCc1ccccc1)NC(C)C(O)c1ccc(O)cc1` (stereo not given): the Potency entry in experiment [1], in experiment [3], in experiment [4], in [5], in experiment [7] and in experiment [9] was “inactive” in each case. Moreover, in experiment [2], the max response was -21.9%. Moreover, the molecule was called inactive in [8].
Turning to `COP(=S)(OC)Oc1ccc(S(N)(=O)=O)cc1`, the Potency result in experiment [1], in experiment [3], in experiment [4], in [5], in experiment [7] and in experiment [9] was “inactive” in each case. Besides, the max response in experiment [2] was -1.36%. Besides, the molecule was classed as inactive in [8].
Regarding `C[C@]12CC[C@H]3[C@@H](CC=C4C[C@@H](O)CC[C@@]43C)[C@@H]1CC[C@@H]2O`, the Potency entry in [10], in [3], in [4], in experiment [5], in experiment [6] and in experiment [7] was “inactive” each time. Further, in experiment [9], the Potency result was “inactive”. Further, in experiment [2], the max response was 8.6%. In addition, the call in experiment [8] was inactive.
On to `N#CC(O)c1ccccc1` (stereo not given), for which the Potency entry in experiment [10], in experiment [3], in experiment [4], in experiment [5], in experiment [6] and in experiment [7] was “inactive” in each case. The Potency result in experiment [9] is “inactive”. Moreover, the max response in [2] is 19.9%. Moreover, in experiment [8], the call was inactive.
As to `O=C(Nc1ccccc1)N(Cc1ccc(Cl)cc1)C1CCCC1`, the results for the Potency in [1] and in [2] were 21.9 µM (active) and 24.5 µM (active), respectively. Moreover, the Potency entry in experiment [3], in experiment [4], in [6], in experiment [7] and in [9] was “inactive” in each case. In experiment [8], the molecule was called inactive.
Consider `C[C@]1(O)CC[C@H]2[C@@H]3CCC4=CC(=O)CC[C@]4(C)[C@@]3(F)[C@@H](O)C[C@@]21C`, for which the Potency result in experiment [1], in [4], in experiment [5], in experiment [7] and in experiment [9] was “inactive” in each case.
